Experimental data from PubChem BioAssay.
Activity calls are given as the source filed them.

Columns and labels:
[1] = molecular target: Albumin (Bos taurus) (UniProt P02769); assay: bovine serum albumin binders on microarray, profiling panel, artefact control for SMM control protein annotation, biochemical, small-molecule microarray, Alexa647 label, 635/667 nm fluorescence (AID 1118); details: BSA-A647 binding, fluorescence 635 nm, higher = more signal;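 note: score merges 667 nm emission intensity and signal-to-noise per printed compound spot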
[2] = small-molecule microarray binders of probe aXIP, primary screen, biochemical, NeuroSMM set, 635/667 nm fluorescence (AID 1119); details: higher = more signal, called active from +8 up or from −8 down;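 note: probe is the protein aXip251-270 applied at 1 µg/mL to compound-printed slides; binding of probe to printed compounds measured as 667 nm fluorescence plus signal to noise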
[3] = small-molecule binders of probe aNOTCH3, primary screen, biochemical, small-molecule microarray, 635/667 nm fluorescence (AID 1120); details: higher = more signal;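 note: probe is a biotin-tagged antibody raised against NOTCH3 rather than NOTCH3 protein; score merges spot fluorescence near 667 nm with spot signal to noise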
[4] = small-molecule binders of probe aNOTCH2, primary screen, biochemical, small-molecule microarray, 635/667 nm fluorescence (AID 1121); details: higher = more signal;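 note: score merges feature fluorescence read at 667 nm with its signal to noise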
[5] = molecular target: Carbonic anhydrase 2 (Homo sapiens) (UniProt P00918); assay: CAII small-molecule binders, profiling panel, biochemical, small-molecule microarray, Alexa647-labelled CAII (AID 1122); details: CAII-A647 binding fluorescence, higher = more signal
[6] = COS7 lysate on small-molecule microarray, probe aHis, 635 nm (AID 1123); details: COS7 cell lysate, fluorescence, higher = more signal;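 note: z-score combines 667nm fluorescence intensity with signal-to-noise per printed compound spot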
[7] = compound binding in COS7 lysate, probe aLAP1, primary screen, cell lysate, small-molecule microarray (AID 1124); details: probe aLAP1, fluorescence, higher = more signal;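 note: lysate comes from COS7 cells expressing LAP1 and is applied at 0.3 µg/mL; score merges spot fluorescence near 667 nm with signal-to-noise over triplicate slides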
[8] = test system: Sam68 (KHDRBS1); assay: Sam68 small-molecule binders, primary screen, biochemical, small-molecule microarray, 635 nm fluorescence (AID 1125); details: small-molecule microarray binding, higher = more signal;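 note: score merges 667 nm channel intensity with signal to noise over triplicate slides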
[9] = test system: Chordin-like protein 2 (CHRDL2); assay: CHRDL2 small-molecule binders, primary screen, biochemical, small-molecule microarray, 635 nm fluorescence (AID 1126); details: small-molecule microarray binding, fluorescence 635 nm; higher = more signal;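 note: printed compound slides probed with Chrdl2 protein at 4 µg/mL for 1 h at 4 C; score merges 667 nm emission intensity with signal to noise over three replicate slides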
[10] = molecular target: Concanavalin-A (Canavalia ensiformis) (UniProt P02866); assay: ConA small-molecule binders, primary screen, artefact control for SMM control protein annotation, biochemical, small-molecule microarray, Alexa647 label, 635 nm (AID 1127); details: ConA-A647 binding fluorescence, higher = more signal;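 note: z combines 667 nm emission intensity with signal-to-noise across three replicate slides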
Chain of Concanavalin-A (Canavalia ensiformis) (P02866 whole entry, looked up): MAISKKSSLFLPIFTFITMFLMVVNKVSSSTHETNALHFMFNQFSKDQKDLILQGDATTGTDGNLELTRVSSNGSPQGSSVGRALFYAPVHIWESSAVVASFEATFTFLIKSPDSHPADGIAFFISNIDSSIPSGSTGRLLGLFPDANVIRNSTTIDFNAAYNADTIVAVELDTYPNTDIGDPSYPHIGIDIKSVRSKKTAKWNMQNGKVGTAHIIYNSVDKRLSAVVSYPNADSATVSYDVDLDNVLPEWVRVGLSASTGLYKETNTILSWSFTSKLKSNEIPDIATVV

Chain of Albumin (Bos taurus) (P02769 whole entry, looked up): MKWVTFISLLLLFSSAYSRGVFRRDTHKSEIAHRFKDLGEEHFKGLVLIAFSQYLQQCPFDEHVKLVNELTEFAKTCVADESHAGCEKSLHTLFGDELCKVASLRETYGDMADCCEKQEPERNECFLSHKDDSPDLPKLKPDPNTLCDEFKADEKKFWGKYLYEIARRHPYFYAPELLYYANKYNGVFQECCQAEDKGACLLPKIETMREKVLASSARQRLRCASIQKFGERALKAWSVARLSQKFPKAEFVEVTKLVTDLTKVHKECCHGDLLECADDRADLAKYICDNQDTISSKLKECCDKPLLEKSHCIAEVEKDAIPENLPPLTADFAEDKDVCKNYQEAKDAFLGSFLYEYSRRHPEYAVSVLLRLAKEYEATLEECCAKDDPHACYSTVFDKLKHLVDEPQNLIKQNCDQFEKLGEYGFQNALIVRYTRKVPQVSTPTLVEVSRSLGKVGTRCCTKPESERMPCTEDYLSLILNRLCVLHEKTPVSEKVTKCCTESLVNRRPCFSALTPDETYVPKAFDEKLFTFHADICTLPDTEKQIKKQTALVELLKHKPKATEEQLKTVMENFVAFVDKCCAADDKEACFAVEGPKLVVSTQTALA

Row | Structure (SMILES) | composite z-score [1] | composite Z-score [2] | composite z-score [3] | composite z-score [4] | composite z-score [5] | composite z-score [6] | composite z-score [7] | composite z-score [8] | composite z-score [9] | composite z-score [10]
1 | C=C(/C(=C/C[C@H](OC(=O)c1ccncc1)c1ccccc1OCCO)c1cnc2ccccc2c1)C(C)C | 0.706 | 0.0746 (inactive) | 0.145 | -0.126 | 0.566 | 0.443 | 0.0737 | 1.31 | 1.18 | 1.19
2 | CC(C)(C)OC(=O)CC[C@]12N=C(c3ccc(OCCCO)cc3)O[C@H]1c1ccccc1N(Cc1ccccc1)C2=O | 0.0468 | 2.86 (inactive) | 0.0525 | -0.0456 | 0.557 | 2.39 | 0.504 | 1.3 | 0.581 | 0.995
3 | CN(C)CCCC[C@@H]1NC(=O)[C@@H]2C[C@H](C(=O)O)[C@H](c3cccc(OCCO)c3)N2C1=O | 0.0812 | 0.627 (inactive) | -0.0914 | -0.116 | 0.198 | 0.491 | -0.0644 | -0.936 | 0.217 | 0.567
4 | O=C1[C@@]23C=C(Br)[C@H](C[C@@H]2COC3)[C@@]12CO2 | -0.512 | 0.395 (inactive) | 0.147 | -0.153 | -0.0903 | 0.301 | -0.0796 | 0.206 | 0.532 | 0.459
5 | COc1cc(NN2C(C(O)C3CCCCC3)C=CC3C(=O)N(C)C(=O)C32)cc(OC)c1OC (stereo not given) | 1.04 | 1.37 (inactive) | 0.678 | 0.22 | 0.424 | 2.78 | 0.339 | 1.32 | -0.531 | 1.15
6 | COC(=O)[C@@]1(Cc2ccc(OC)cc2)[C@H]2c3cc(C(=O)N4CCCC4)n(Cc4ccc(OC(F)(F)F)cc4)c3C[C@H]2CN1C(=O)c1ccccc1 | 0.943 | 0.308 (inactive) | 0.142 | 0.194 | -0.0687 | -0.0543 | -0.347 | -0.582 | -0.818 | 1.01
7 | C=CCNC(=O)[C@H]1[C@@H]2C(=O)O[C@@H](c3ccccc3)[C@@H](c3ccccc3)N2[C@@H](c2ccc(OCCO)cc2)[C@]12C(=O)Nc1ccc(C#CCNC(N)=O)cc12 | 0.601 | -0.262 (inactive) | 0.103 | -0.0624 | 0.587 | 0.261 | -0.113 | 1.18 | -0.269 | 1.1
8 | COc1cc(NN2C(C(O)c3ccc(I)cc3)C=CC3C(=O)N(c4ccccc4)C(=O)C32)cc(OC)c1OC (stereo not given) | 0.499 | 1.59 (inactive) | 0.185 | -0.0501 | 0.758 | 3.02 | 0.0865 | 1.32 | -0.357 | 1.01
9 | CC(C)C(=C=CC[C@H](O)c1cccc(OCCO)c1)CCO | 0.361 | 0.372 (inactive) | -0.173 | -0.14 | 0.512 | 0.397 | -0.207 | -0.126 | -0.298 | -0.0543
10 | C=C(/C(=C/C[C@@H](OC(C)=O)c1ccc(OCCO)cc1)c1cc(C(=O)OC)ccc1OC)C(C)C | 0.296 | 0.185 (inactive) | -0.0417 | -0.127 | 0.735 | 0.303 | 1.2 | 0.938 | -0.137 | 0.697
11 | CC(C)c1ccc(NN2C(C(O)Cc3ccccc3)C=CC3C(=O)N(c4ccccc4)C(=O)C32)cc1 (stereo not given) | 0.999 | 0.221 (inactive) | 0.428 | 0.0383 | 0.751 | 2.65 | 0.0643 | 1.31 | -0.209 | 1.14
12 | CCOC(=O)C=Cc1ccccc1O | 0.725 | -0.116 (inactive) | 0.186 | 0.0295 | 0.188 | 0.466 | 0.163 | 1.01 | 0.0871 | 0.591
13 | COc1ccc(C(O)C2C=CC3C(=O)N(c4ccccc4)C(=O)C3N2Nc2ccc(C(C)C)cc2)c2ccccc12 (stereo not given) | 0.916 | 0.0396 (inactive) | 0.378 | 0.186 | 0.725 | 2.84 | 0.284 | 1.31 | -0.118 | 1.12
14 | Cc1ccc(S[C@]2(C(=O)NC(C)C)CC(=O)N(C(C)C)[C@@H]2c2ccc(CO)cc2I)cc1 | 0.41 | -0.283 (inactive) | -0.0647 | -0.0686 | 0.326 | 1.32 | 0.366 | 1.12 | -0.598 | -0.0097
15 | CCOC(=O)C1=C[C@@H](C(C)(C)C)N(S(=O)(=O)c2ccc(C)cc2)[C@H]1c1ccc(C)cc1 | 0.804 | 0.403 (inactive) | 0.305 | 0.0554 | 0.263 | 2.49 | 0.512 | 1.29 | 0.205 | 1.18
16 | O=C1N[C@@H](Cc2ccccc2)C(=O)N2[C@@H]1C[C@@H](C(=O)O)[C@H]2c1ccc(O)cc1 | 0.145 | 0.84 (inactive) | 0.428 | 0.0712 | 0.757 | 1.33 | 0.341 | 0.754 | 1.1 | 1.01
